From PubChem
GPR7 antagonist = blocks human GPR7 receptor signaling; P48145; GPR7-expressing cells, fluorescence antagonist assay; inhibition, % at 4.4 µM; actives 1.1% (n = 290,000); in the data active = inhibition above about 16%, passing the limit was not always enough;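 note: cells stimulated with the agonist NPW; 0% = agonist with vehicle and 100% = vehicle without agonist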
TMEM16A inh = blocks the mouse calcium-activated chloride channel TMEM16A; Q8BHY3; HEK293 TMEM16A/YFP iodide influx fluorescence, ionomycin; normalized B-score (activity score, 25-100; higher = stronger inhibition) at 10 µM; actives 1.2% (n = 310,000); AID 588511;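 active = ratio plate-corrected score three or more library SD toward inhibition, starting fluorescence score within five deviations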;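 note: score derived from kinetic fluorescence span divided by baseline fluorescence per well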
Kir21 block = blocks the mouse Kir2.1 inward-rectifier potassium channel; AID 1672; HEK293-Kir2.1, FluxOR thallium flux fluorescence; stronger effect = lower value; B-score at 10 µM; actives 0.85% (n = 310,000); P35561;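 active = fluorescence ratio B-score at or below minus 3 SD of library scores, with starting-brightness B-score within 2 SD, cut at about -4.2 in these data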;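 note: channel flux triggered by added potassium and thallium sulfate stimulus; B-score of peak minus minimum fluorescence over baseline after thallium stimulus; more negative B-score means stronger Kir2.1 block with less thallium influx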
ANO1 activ = activates or potentiates the mouse TMEM16A chloride channel; Q8BHY3; HEK293 TMEM16A/YFP-H148Q/I152L, iodide quench fluorescence; stronger effect = lower value; B-score at 10 µM; actives 0.3% (n = 340,000); AID 623877;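 active = fluorescence-ratio B-score plate-corrected deviation score at least 3 library SD below zero, with starting fluorescence score within 5 deviations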;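 note: channel opened by trigger with iodide after compound preincubation; score built on the fluorescence ratio of max minus min over baseline; more negative score means more quench and so TMEM16A activation or potentiation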
CHT allo act = allosteric activators of human choline transporter CHT. CHT-expressing cells, membrane potential dye, choline EC20; stronger effect = higher value; LV-AA mutant CHT in HEK293 cells. B-score at 10 µM. actives 0.49% (n = 310,000);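 active = initial fluorescence not abnormally high and integrated response B-score, plate-corrected, over 3 SD above library mean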
Target sequence (Q9GZV3 whole entry, looked up): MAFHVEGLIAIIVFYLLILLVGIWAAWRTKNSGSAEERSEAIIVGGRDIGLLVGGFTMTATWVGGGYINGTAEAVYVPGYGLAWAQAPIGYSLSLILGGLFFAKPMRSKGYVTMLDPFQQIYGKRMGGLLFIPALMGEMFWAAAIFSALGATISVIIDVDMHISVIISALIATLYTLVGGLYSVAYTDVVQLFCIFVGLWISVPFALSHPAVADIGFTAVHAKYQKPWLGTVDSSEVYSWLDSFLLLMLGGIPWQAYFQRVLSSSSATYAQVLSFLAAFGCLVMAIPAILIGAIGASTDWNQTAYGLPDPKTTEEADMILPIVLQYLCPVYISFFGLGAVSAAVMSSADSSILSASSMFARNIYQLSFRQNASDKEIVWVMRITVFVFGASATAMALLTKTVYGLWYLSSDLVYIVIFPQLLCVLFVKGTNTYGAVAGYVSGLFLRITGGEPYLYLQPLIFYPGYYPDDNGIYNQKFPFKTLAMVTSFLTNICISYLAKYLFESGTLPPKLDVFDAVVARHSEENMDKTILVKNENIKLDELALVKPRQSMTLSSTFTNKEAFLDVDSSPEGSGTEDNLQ
CHT inh = inhibits the human high affinity choline transporter; B-score at 10 µM; actives 0.86% (n = 310,000); CHT-expressing cells, membrane potential dye, choline response; stronger effect = lower value; Q9GZV3;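 active = B-score over 3 SD under the library average, and starting fluorescence ratio not unusually high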;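 note: choline stimulus applied at its EC90 after an EC20 pre-addition; B-score computed on integrated fluorescence ratio after choline addition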
Active calls of the source: *; ! = not confirmed by another sample. Most compounds without a hit are left out; they make up all but 3.7% or so of the library.

Results for Cc1ccc(Nc2nnc(SCC(=O)Nc3ccc(S(=O)(=O)N4CCOCC4)cc3)s2)cc1 ?
GPR7 antagonist: -6; TMEM16A inh: inactive; Kir21 block: -0.55; ANO1 activ: inactive; CHT allo act: inactive; CHT inh: inactive

How did CCCCC(=O)N1CCN(c2nc3ccc(Cl)cc3s2)CC1 do in these assays?
GPR7 antagonist: -2; TMEM16A inh: 25*; Kir21 block: -0.61; ANO1 activ: inactive; CHT allo act: inactive; CHT inh: inactive

How did CC1CCN(CCCCOc2ccccc2-c2ccccc2)CC1 do in these assays?
GPR7 antagonist: 11; TMEM16A inh: inactive; Kir21 block: -9.7*; ANO1 activ: inactive; CHT allo act: inactive; CHT inh: inactive

What do the screens show for `Cc1ccccc1NC(=O)c1ccccc1O`?
GPR7 antagonist: -11; TMEM16A inh: 25*; Kir21 block: 0.02; ANO1 activ: inactive; CHT allo act: inactive; CHT inh: inactive

What do the screens show for `Clc1nssc1=Nc1ccccc1`?
GPR7 antagonist: -5; ANO1 activ: inactive

Results for CN1/C(=C\C=O)C(C)(C)c2ccccc21 ?
GPR7 antagonist: 8; TMEM16A inh: inactive; Kir21 block: -0.14; ANO1 activ: inactive; CHT allo act: inactive; CHT inh: inactive

How did COc1cccc(COc2ccc3c(C)cc(=O)oc3c2)c1 do in these assays?
GPR7 antagonist: 12; TMEM16A inh: inactive; Kir21 block: 0.01; ANO1 activ: inactive; CHT allo act: inactive; CHT inh: inactive

Results for O=C1c2ccccc2S(=O)(=O)c2cc(C(=O)N(c3ccccn3)c3ccccn3)ccc21 ?
GPR7 antagonist: -19; TMEM16A inh: inactive; Kir21 block: 0.03; ANO1 activ: -7.5*; CHT allo act: inactive; CHT inh: inactive

Results for NCC(O)(c1ccc(Cl)cc1)c1ccc(Cl)cc1 ?
GPR7 antagonist: 14; TMEM16A inh: inactive; Kir21 block: -3.1; ANO1 activ: inactive; CHT allo act: inactive; CHT inh: inactive

What do the screens show for `NS(=O)(=O)c1ccc(CCNC(=O)CNC(=O)COc2ccccc2)cc1`?
GPR7 antagonist: 36; TMEM16A inh: inactive; Kir21 block: 0.27; ANO1 activ: -4.7*; CHT allo act: inactive; CHT inh: inactive

How did CCOc1ccc(-c2nc(CCl)cs2)cc1OC do in these assays?
GPR7 antagonist: -13; TMEM16A inh: inactive; Kir21 block: 2.8; ANO1 activ: inactive; CHT allo act: inactive; CHT inh: inactive

Results for CCSc1nnc(NC(=O)c2cccc(S(=O)(=O)N(C)c3ccc(C)cc3)c2)s1 ?
GPR7 antagonist: 1; TMEM16A inh: 25*; Kir21 block: 1.8; ANO1 activ: inactive; CHT allo act: inactive; CHT inh: inactive

What do the screens show for `O=C(O)C1(c2ccccc2)CCN(S(=O)(=O)c2cccc(Cl)c2)CC1`?
GPR7 antagonist: -12; TMEM16A inh: inactive; Kir21 block: 0.12; ANO1 activ: inactive; CHT allo act: inactive; CHT inh: inactive

Results for COc1cc(/C=C2/SC(=S)N(c3c(C)n(C)n(-c4ccccc4)c3=O)C2=O)ccc1O ?
GPR7 antagonist: 2; TMEM16A inh: inactive; Kir21 block: -0.14; ANO1 activ: -8.1*; CHT allo act: inactive; CHT inh: inactive

What do the screens show for `COc1cc(CNCC(C)C)cc(Br)c1OCC(=O)Nc1ccccc1`?
GPR7 antagonist: 18*; TMEM16A inh: inactive; Kir21 block: -2; ANO1 activ: inactive; CHT allo act: inactive; CHT inh: inactive

How did S=C(Nc1cccc(Cl)c1)Nc1ccccc1Oc1ccccc1 do in these assays?
GPR7 antagonist: 15; TMEM16A inh: 100*; Kir21 block: -1.4; ANO1 activ: inactive; CHT allo act: inactive; CHT inh: inactive

How did O=C(NCCc1cccc(Cl)c1)c1ccc(OC2CCN(Cc3ccccn3)CC2)cc1 do in these assays?
GPR7 antagonist: -2; Kir21 block: -5.4*; ANO1 activ: inactive

How did CCOC(=O)C1=C(C)NC(C)=C(C(=O)OCC)C1C(=O)OCC(=O)NCCc1ccc(S(N)(=O)=O)cc1 do in these assays?
TMEM16A inh: inactive; Kir21 block: 0.26; ANO1 activ: inactive; CHT allo act: inactive; CHT inh: inactive

Results for CC1CCCCN1C(=O)c1ccc(NC(=O)c2ccccc2Cl)cc1 (stereo not drawn) ?
GPR7 antagonist: 20; TMEM16A inh: inactive; Kir21 block: 1.3; ANO1 activ: inactive; CHT allo act: inactive; CHT inh: inactive

How did CN(Cc1ccccc1F)c1ncnc2sccc12 do in these assays?
GPR7 antagonist: 4; TMEM16A inh: inactive; Kir21 block: 0.48; ANO1 activ: inactive; CHT allo act: inactive; CHT inh: inactive

What do the screens show for `Cc1cc2nc(C)n(CCCNC(=O)Nc3cccc4ccccc34)c2cc1C`?
GPR7 antagonist: 14; TMEM16A inh: 25*; Kir21 block: 1.4; ANO1 activ: inactive; CHT allo act: inactive; CHT inh: inactive

Results for Cc1ccc(S(=O)(=O)N2CCSC2c2ccco2)cc1 (stereo not drawn) ?
GPR7 antagonist: -1; TMEM16A inh: inactive; Kir21 block: -4.3*; ANO1 activ: inactive; CHT allo act: inactive; CHT inh: inactive

Results for CCCN(CC(=O)Nc1ccccc1C)C(=O)Cc1coc2cc(C)ccc12 ?
GPR7 antagonist: -6; TMEM16A inh: inactive; Kir21 block: 0.99; ANO1 activ: inactive; CHT allo act: inactive; CHT inh: inactive

How did Cc1ccc(S(=O)(=O)N2CCCC2)cc1C(=O)NCCOc1ccccc1 do in these assays?
ANO1 activ: inactive

How did CCCCNc1c(-c2ccc(SC(C)CC)cc2)nc2ccccn12 (stereo not drawn) do in these assays?
TMEM16A inh: 100*; Kir21 block: -1.3; ANO1 activ: inactive; CHT allo act: inactive; CHT inh: inactive

How did CN1/C(=C\C(=O)COC(=O)c2ccco2)C(C)(C)c2ccccc21 do in these assays?
GPR7 antagonist: 5; TMEM16A inh: inactive; Kir21 block: -0.01; ANO1 activ: inactive; CHT allo act: inactive; CHT inh: inactive

How did CCOC(=O)c1c(-c2ccccc2)oc2ccc(O)c(CN3CCCC3)c12 do in these assays?
GPR7 antagonist: 4; TMEM16A inh: inactive; Kir21 block: -12*; ANO1 activ: inactive; CHT allo act: inactive; CHT inh: inactive

What do the screens show for `Fc1ccc(Cn2ccc(-c3cnc(-c4ccccc4)s3)n2)cc1`?
GPR7 antagonist: -13; TMEM16A inh: 100*; Kir21 block: -1.1; ANO1 activ: inactive; CHT allo act: inactive; CHT inh: inactive

How did O=Cc1[nH]c2ccccc2c1N(C(=O)CCl)c1ccc([N+](=O)[O-])cc1 do in these assays?
GPR7 antagonist: 0; TMEM16A inh: 25*; Kir21 block: -5.5*; ANO1 activ: inactive; CHT allo act: inactive; CHT inh: inactive

What do the screens show for `Cc1ccc(-c2nc(CCNC(=O)c3ccco3)cs2)cc1`?
TMEM16A inh: 25*; Kir21 block: -3; ANO1 activ: inactive; CHT allo act: inactive; CHT inh: inactive
